From PubChem BioAssay AID652175 (National Center for Advancing Translational Sciences (NCATS), 2013)
Where “and” joins values, the source holds several entries; their conditions need not be identical. Equal values may be shown once. Records with an inconclusive call do not appear. Calls of active or inactive are those of the source. The call rests on the fitted dose curve; in most records, active means well fitted inhibition curve with a large enough effect; inconclusive means small, poorly fitted or top-dose-only effect; inactive means no such curve, though single readings can be large or run the other way.

Test: qHTS Assay for Lipid Storage Modulators: S3 Assay against Probe and Analogs
Details: Drosophila S3 cells, BODIPY lipid droplet fluorescence, 18-24 h, oleic acid added to induce droplets; series mostly up to 46.1 µM; activity, negative = lipid storage inhibition: at the top concentration
Excerpt: Storing lipids as a reservoir for energy or the anabolism of elementary metabolites is a common feature of probably all cells and is conserved from bacteria to humans. The universal cellular lipid storage organelle is the so-called lipid storage droplet (LD). Although ubiquitous, LDs share a simple structure composed of a hydrophobic core that harbors the storage lipids, which is shielded by a droplet-specific phospholipid monolayer to which proteins are attached. The current model of LD biogenesis involves an incorporation of the lipid core into the membrane leaflets of the endoplasmic reticulum (ER) followed by a subsequent budding-like maturation of a LD, which ultimately pinches off. Once released, LD volume can increase by localized lipogenesis or fusion of existing droplets. Storage lipids are re-mobilized enzymatically by lipase activity. Lipase regulation in the adipocyte is heavily studied and involves multiple components including catecholamine signaling, the LD-associated proteins Perilipin and comparative gene identification-58 (CGI-58) and at least two lipases named hormone sensitive lipase (HSL) and adipocyte triglyceride lipase (ATGL). LD regulation outside of the adipocyte is poorly understood and only few components are known. However, there is an urgent need to learn more about ectopic fat depots as mislocalized storage of lipids, for example in the liver or muscle, is an eminent health problem associated with insulin resistance or the metabolic syndrome. We developed a laser-scanning cytometer assay to enable 1,536-well screening and combined the results of the small molecules screen with an RNAi database based on lipid storage. In this assay we tested analogs of the probe against the original qHTS assay, which involved drosophila melanogaster cells (S3), to see if these small molecules could disrupt lipid storage. NIH Molecular Libraries Probe Production Centers Network [MLPCN] NIH Chemical Genomics Center [NCGC] MLPCN Grant: MH085686 Assay Submitter (PI): Mathias Beller, Max-Planck-Institut fur Biophysikalische Chemie
qHTS was performed with embryonic Drosophila S3 cells (Bloomington Drosophila Genomics Resource Center [DGRC]). We dispensed 4 uL of cells at 1.25 x 10^6 cells/mL into LoBase Aurora COC 1,536-well plates (black walled, clear bottom) with a bottle-valve solenoid-based dispenser (Aurora) to obtain 5,000 cells/well. Triacsin C (Sigma-Aldrich T-4540), an inhibitor of long-chain fatty acyl CoA synthetase that blocks synthesis of triglycerides, was used as a positive control for lipid under-storage. A total of 23 nL of compounds dissolved in DMSO at different concentrations were transferred to the assay plates using a Kalypsys pin tool equipped with a 1,536-pin array containing 10-nL slotted pins (FP1S10, 0.457-mm diameter, 50.8 mm long; V&P Scientific). The final DMSO concentration was 0.46%. One microliter of oleic acid at 400 uM (Calbiochem, #4954) was added to induce lipid droplet formation in the cells, and the plates were lidded with stainless steel rubber gasket lined lids containing pinholes. After 18-24 h incubation at 25 0C and 95% humidity, 4 uL of the BODIPY lipid dye 493/503 (1:2000, Molecular Probes) and the Cell Tracker Red CMTPX dye (Life Technologies, # 34552) were added to the wells to stain lipid droplets and enumerate cell number, respectively. Fluorescence was detected by excitation of the fluorophores with a 488-nm laser on an Acumen Explorer (TTP Lab Tech). The total intensity in channel 1 (500-530 nm) reflected lipid droplet accumulation. Cells were detected using channel 3 (575-640 nm) with 5-um width and 100-um depth filters. The ratio of the total intensity in PMT channel 1 over total intensity of channel 3 was also calculated. Percent activity was computed relative to an internal control (100% inhibited lipid droplet deposition due to the presence of 20 uM Triacsin C), which was added to 32 wells/plate.

Structure (SMILES)	activity, negative = lipid storage inhibition	Potency
CCOC(=O)C1CCN(C(=O)C(C)(C)NC(=O)Nc2ccc(C#N)cc2)CC1	-43.3% (inactive)	–
O=C(NC1CCCc2c1cnn2-c1ccc(F)cc1F)c1cnon1 (stereo not given)	3.33% (inactive)	–
CCOc1ccc(CCNC(=O)C2CCCCC2)cc1OCC	66.7% (inactive)	–
CN(C)CC(=O)NC1CCCc2c1cnn2-c1ccc(F)cc1F (stereo not given)	73.3% (inactive)	–
CCOc1ccc(CCNC(=O)c2cnon2)cc1OCC	-10% (inactive)	–
CCOC(=O)C1CCN(C(=O)C(C)(C)NC(=O)Nc2cccc(-c3csc(C)n3)c2)CC1	6.67% (inactive)	–
CCOc1ccc(CCNC(=O)Cc2ccccc2)cc1OCC	46.7% (inactive)	–
O=C(NCCc1ccc(O)c(O)c1)c1cc2sccc2n1Cc1ccccc1	26.7% (inactive)	–
CCOc1ccc(CCNC(=O)C2=C(C)OCCO2)cc1OCC	150% (inactive)	–
CCOc1ccc(CCNC(=O)c2cc3ccccc3n2Cc2ccc(Cl)c(F)c2)cc1OCC	–	5.9 nM (active)
CCOc1cc(CCNC(=O)c2cc3sccc3n2Cc2ccccc2)cc(F)c1OCC	–	33.2 nM (active)
CCOC(=O)C1CCN(C(=O)C(C)(C)NC(=O)Nc2ccc3sccc3c2)CC1	-63.3% (inactive)	–
COc1cc(Nc2ncc(F)c(Nc3ccc4c(n3)NC(=O)C(C)(C)O4)n2)cc(OC)c1OC	-83.3% (inactive)	–
O=C(NC1CCCc2c1cnn2-c1ccc(F)cc1F)c1ccccc1 (stereo not given)	–	20.9 nM (active) and 26.4 nM (active)
O=C(O)CCc1ccc(NCc2cccc(Oc3ccccc3)c2)cc1	70% (inactive)	–
CC1(C)CCC(c2ccc(Cl)cc2)=C(CN2CCN(c3ccc(C(=O)NS(=O)(=O)c4ccc(N[C@H](CCN5CCOCC5)CSc5ccccc5)c(S(=O)(=O)C(F)(F)F)c4)cc3)CC2)C1	–	526 nM (active)
CCOc1ccc(CCNC(C)=O)cc1OCC	-23.3% (inactive)	–
CCOc1ccc(CCNC(=O)c2csc(Br)n2)cc1OCC	140% [at 38.8 µM] (inactive)	–
O=C(NCCc1ccc(OCC(F)(F)F)c(OCC(F)(F)F)c1)c1cc2sccc2n1Cc1ccccc1	–	1320 nM (active)
O=C(NC1CCCc2c1cnn2-c1ccc(F)cc1F)c1cccs1 (stereo not given)	–	14.8 nM (active)

Structure (SMILES)	activity, negative = lipid storage inhibition	Potency
Cc1cc(SCc2sc(-c3ccc(C(F)(F)F)cc3)nc2C)ccc1OCC(=O)O	73.3% (inactive)	–
CCOc1ccc(CCNC(=O)c2cc3sccc3n2Cc2ccccc2)cc1OCC	–	4.2 nM (active)
CCn1c(C(=O)NCCc2ccc(OC)c(OC)c2)cc2sccc21	-46.7% (inactive)	–
Cc1cccc(-c2ccc3ncnc(NCc4cccc(F)c4)c3c2)c1	-96.7% (inactive)	–
CN(C)Cc1ccc(-c2nc3cccc4c3n2CCNC4=O)cc1	33.3% (inactive)	–
CCOc1ccc(CCNC(=O)c2cc3sccc3n2Cc2ccncc2)cc1OCC	–	132 nM (active)
CC(NCc1ccc2c(c1)nc(NC(=O)c1ccc(-c3cn[nH]c3)s1)n2CC(C)(C)O)C(C)(C)C (stereo not given)	-30% (inactive)	–
CCOC(=O)C1CCN(C(=O)C2(NC(=O)Nc3ccccc3Cl)CC2)CC1	-60% (inactive)	–
O=C(NC1CCCc2c1cnn2-c1ccc(O)cc1)c1ccccn1 (stereo not given)	–	1.2 nM (active)
CCOC(=O)C1CCN(C(=O)C(C)(C)NC(=O)Nc2cccc(C(=O)OC)c2)CC1	-6.67% (inactive)	–
CC(C)(C)OC(=O)N1CCCCC1C(=O)NC1CCCc2c1cnn2-c1ccc(F)cc1F (stereo not given)	26.7% (inactive)	–
O=C(NCCc1ccc2c(c1)OCO2)c1cc2sccc2n1Cc1ccccc1	3.33% (inactive)	–
CCOc1ccc(CCN(C)C(=O)c2cc3sccc3n2Cc2ccccc2)cc1OCC	–	469 nM (active)
CCOc1ccc(CCNC(=O)c2cc3sccc3n2CCN2CCN(C)CC2)cc1OCC	–	332 nM (active)
CCOc1ccc(CCNC(=O)c2cc3sccc3n2Cc2ccccn2)cc1OCC	–	29.6 nM (active)
CCOc1ccc(CCNC(=O)C2(c3ccccc3)CC2)cc1OCC	177% (inactive)	–
O=C(N[C@H]1CCCc2c1cnn2-c1ccc(F)cc1F)c1ccccn1	13.3% (inactive)	–
O=C(Nc1ccccc1-c1cn2c(CN3CCNCC3)csc2n1)c1cnc2ccccc2n1	-100% (inactive)	–
O=C(Cc1ccccc1)NC1CCCc2c1cnn2-c1ccc(F)cc1F (stereo not given)	30% (inactive)	–
CCOc1ccc(CCNC(=O)c2ccccn2)cc1OCC	180% (inactive)	–
